The values below come from ChEMBL document CHEMBL4513216, “Probing the Open Global Health Chemical Diversity Library for Multistage-Active Starting Points for Next-Generation Antimalarials” (ACS Infect Dis, 2020).

The whole screen tested about 68,000 compounds, of which about 2,700 (4%) showed an effect of 50% or more. The list comes from a sample in which strong results are over-represented; it also holds similar structures and randomly drawn compounds.

This assay has as its system Plasmodium berghei. In words: Screen against P. berghei liver stage (PbLuc), transformed with Luciferase, at 2uM. The conditions noted are these: tested at 2 uM. It counts as functional, HepG2.
For the compound `COc1ccc([C@@H]2CN(C(=O)CS(C)(=O)=O)C[C@H]2NC(C)=O)cc1`, the INHIBITION was 1.85%.

Take `CSCc1cccc(S(=O)(=O)NCCCn2ccnc2)c1`: the INHIBITION is listed as 16.48%.

Consider `CN(Cc1cc2n(n1)CCCN(C(=O)N1CCCC1)C2)Cc1nccs1`, for which the INHIBITION stood at -10.4%.

Regarding `c1cnc(NCc2cncc3c2CCN(Cc2ccsc2)C3)nc1`, the INHIBITION is 46.11%.

On to `CO[C@H]1CN(C(=O)c2ccc3oc(C)cc3c2)CC[C@@]12CCCO2`, for which the INHIBITION stood at 27.16%.

Consider `O=C(Nc1nc(-c2ccccc2)ns1)N1CCN(C(=O)C2CC2)CC1`, for which the INHIBITION is given as 7.3%.

As to `CN(c1ccc(C(N)=O)nn1)C1CCC1`, the INHIBITION is -35.26%.

As for `CCNC(=O)NC[C@H]1C[C@@H]2CCN1C[C@@H]2c1cc(-c2cccs2)nn1C`, the INHIBITION came to 60.6%.

On to `COc1ccc(CNCc2cn(C)nc2C)cc1`, for which the INHIBITION was determined as 51.32%.

Take `c1ccc(C2CCCN(Cc3cc4n(n3)CCNC4)CC2)cc1` (stereo not drawn): the INHIBITION came to 9.57%.

`NC(=O)NC(=O)C(c1ccccc1)N1CCN(Cc2ccsc2)CC1` (stereo not drawn): the INHIBITION is listed as 50.3%.

As to `COc1cccc(Cn2cc(C3=CCN(CC(=O)N(C)C)CC3)cn2)c1`, the INHIBITION was determined as 57.41%.

`O=C1N(CC2CC2)CCC12CCN(c1ncccn1)CC2`: the INHIBITION was determined as 8.37%.

For the compound `NC(=O)c1cc(C2CCCN(C(=O)CCc3ccccn3)C2)n[nH]1` (stereo not drawn), the INHIBITION is -0.71%.

As for `CN(C)C(C(=O)N1CCC(N2CCSCC2)CC1)c1ccccc1F` (stereo not drawn), the INHIBITION came out at 4.18%.

As for `COC(=O)CCC(=O)NC1CCCc2cc(OC(F)F)ccc21` (stereo not drawn), the INHIBITION came to -41.81%.

For the compound `CC(=O)N1CCOC2(CCN(C(=O)C3CC3)CC2)C1`, the INHIBITION was found to be -31.76%.

In the case of `CC(C)COC[C@H]1CC[C@H]2[C@H](CCN2C(=O)c2ccncc2F)O1`, the INHIBITION is 55.49%.

`Cc1nc(CN2CCN(C(=O)CCc3ccco3)CC2)cs1`: the INHIBITION came out at 60.09%.

On to `CC[C@@H]1N(Cc2ccncc2)CCC[C@]12CCC(=O)N2CCOC`, for which the INHIBITION is listed as 28.86%.

In the case of `CS(=O)(=O)N1Cc2nccn2CC(Cn2ncccc2=O)C1` (stereo not drawn), the INHIBITION stood at -9.42%.

Regarding `Cc1c(NC(=O)NC2CCCC2)cccc1C(=O)N1CCSCC1`, the INHIBITION is recorded as -12.09%.

Take `O=C(c1cnc(-c2cccnc2)nc1)N1CCC(c2ccncc2)CC1`: the INHIBITION is recorded as -70.5%.

Turning to `O=C(NCc1ccccn1)c1cncc(C2CCCN2)n1` (stereo not drawn), the INHIBITION was 20.28%.

Take `COc1cccc(OC2CN(C(=O)c3ccnc(OC)c3)C2)c1`: the INHIBITION was 6.85%.

`CCn1cc(C(=O)N2CCCC(c3nccs3)C2)cn1` (stereo not drawn): the INHIBITION came out at 2.6%.

`CCn1cc(C(=O)N2CCOC(c3nc(-c4cccs4)no3)C2)cn1` (stereo not drawn): the INHIBITION is -36.52%.

Consider `CN(CCSc1ccccc1)C(=O)c1cn2c(n1)CNCC2`, for which the INHIBITION is given as 54.29%.

On to `Cc1noc(-c2ccc(N3CCCC(C(=O)O)C3)nc2)n1` (stereo not drawn), for which the INHIBITION was determined as 25.69%.

As to `c1ccc(CN2CCc3ncnc(C4CCOC4)c3CC2)nc1` (stereo not drawn), the INHIBITION was -4.2%.

With `CC(C)N(C)S(=O)(=O)N1CCCC1CC(=O)c1cccs1` (stereo not drawn), the INHIBITION is reported as 2.71%.

Consider `c1ccn(Cc2nnc3n2CCCN(c2cnccn2)C3)c1`, for which the INHIBITION is -11.68%.

Consider `CN1CCCC(N2CCN(c3cc(C(F)(F)F)ccn3)CC2)C1` (stereo not drawn), for which the INHIBITION is listed as -3.43%.

In the case of `COc1cc(C)c(S(=O)(=O)CC(=O)N(C)C(C)C)cc1OC`, the INHIBITION is on record as 10.72%.

Take `c1cncc(-c2ccnn2CN2CCOCC2)c1`: the INHIBITION is given as -31.15%.

Regarding `COCCCNC(=O)C1CCN(CC2(O)CCC(C)CC2)CC1` (stereo not drawn), the INHIBITION was determined as 54.69%.

Regarding `CCN(CC)c1ncnc2c(C)nn(CC)c12`, the INHIBITION was -25.59%.

As to `c1ccc(OCc2n[nH]c3c2CN(Cc2cccs2)C3)nc1`, the INHIBITION is reported as 29.45%.

Regarding `O=C(CC1CCN(c2cccnn2)CC1)Nc1cccnc1`, the INHIBITION came to 50.17%.

With `Cc1cnc(C(=O)N2CCN3C[C@H](OCc4cccnc4)C[C@H]3C2)cn1`, the INHIBITION is on record as -35.38%.

`N#Cc1cccc(CN2CCC3(CC(C(=O)NCC4CC4)=NO3)C2)c1` (stereo not drawn): the INHIBITION was determined as 7.35%.

For `CN(C)C(=O)COC[C@H]1CC[C@@H]2[C@@H](CCN2Cc2ccccn2)O1`, the INHIBITION was 53.98%.

Turning to `CC(C)N1CCC(CC(=O)NCCc2cc(O)ncn2)CC1`, the INHIBITION came out at 60.59%.

For `C=C(C)COCCNC(=O)C1CCCN1C(C)=O` (stereo not drawn), the INHIBITION amounted to 45.75%.

For `O=C(CC1CC1)N(Cc1cccnc1)CC1CCN(C2CCCC2)CC1`, the INHIBITION was -53.72%.

In the case of `CCOCCn1c(=O)[nH]c2cc(C(=O)N(C)Cc3cc(C)[nH]n3)ccc21`, the INHIBITION is listed as 14.24%.

Turning to `COc1ccc(NC(=O)NCC(O)c2ccc(F)cc2F)c(OC)c1` (stereo not drawn), the INHIBITION turned out to be 47.72%.

With `Cc1cccc(CNC2CCCc3c2cnn3Cc2ccccc2)c1` (stereo not drawn), the INHIBITION was -2.26%.

For `Cc1ccc(-c2ncc(C(=O)N3CCCC(CCN)C3)c(O)n2)cc1` (stereo not drawn), the INHIBITION is 41.07%.

With `CC(C)CN1C[C@H](COCc2ccccc2)Oc2ncccc2C1=O`, the INHIBITION was determined as 37.74%.

With `COc1ccc(Oc2ncccc2C(F)(F)F)cc1CN1CCCC1`, the INHIBITION is reported as 20%.

For `O=c1c2cc3c(cc2nnn1Cc1ccccc1Cl)OCCO3`, the INHIBITION came to -15.25%.

As for `CNC(=O)CC1CC2(CCN(c3ncccn3)CC2)c2ccccc21` (stereo not drawn), the INHIBITION was 2.87%.

On to `CCS(=O)(=O)N1CCCC(c2ccnc(N(C)C)c2)C1` (stereo not drawn), for which the INHIBITION is given as 59.91%.

Turning to `CC(C)c1noc(CN2CCN(C(=O)c3cccnc3O)CC2)n1`, the INHIBITION is recorded as -2.82%.

Consider `Cc1ccc(N(CC(=O)c2ccc(Br)cc2)C2=NCCCCC2)cc1`, for which the INHIBITION stood at -13.56%.

Take `CN(Cc1cc(F)ccc1F)CC(C)(CO)CO`: the INHIBITION is recorded as 50.59%.

`N#Cc1nc(COc2ccc3c(c2)OCO3)oc1N1CCCC1`: the INHIBITION came to -9.89%.

With `Cc1nc(CNC(=O)C(C)Oc2ccccc2F)no1` (stereo not drawn), the INHIBITION is on record as -8.04%.

In the case of `CN1CCC(c2cccc(NCc3nccn3C)n2)CC1`, the INHIBITION was 29.25%.

In the case of `COCCCN1CCC(C(=O)c2cc(F)ccc2F)CC1`, the INHIBITION was -6.4%.

Turning to `O=C1CO[C@@H]2CN(C3CCOCC3)C[C@H]2N1Cc1cccc(F)c1`, the INHIBITION was found to be 2.98%.

Turning to `Oc1nc(-c2cnccn2)nc2c1CCN(Cc1ccccn1)C2`, the INHIBITION is reported as 19.47%.

In the case of `CC(O)CN1CCN(C(=O)c2cccn2Cc2ccccc2)CC1` (stereo not drawn), the INHIBITION is listed as 15.28%.

With `COCC(c1cccc(C(F)(F)F)c1)N(C)C(=O)c1ccncc1` (stereo not drawn), the INHIBITION was 14.82%.

Consider `CC(Cn1cccn1)NCC(=O)NC1(C#N)CCCCC1` (stereo not drawn), for which the INHIBITION was 51.14%.

For the compound `CCn1c(CC2CCN(S(=O)(=O)N3CCCCC3)CC2)nn(C)c1=O`, the INHIBITION amounted to 50.41%.

For the compound `NC(=O)CC1CCN(C(=O)NCCc2ccc(Cl)s2)CC1`, the INHIBITION was determined as 15.47%.
